Measurements as given in PubChem BioAssay (NCATS).
Where “and” joins values, the source holds several entries; their conditions need not be identical. Equal entries are not always repeated. Inconclusive results are not listed. Some structures have more than one record in an assay (separate samples or runs), and their calls can disagree. Calls of active or inactive are those of the source. Calls come from the whole dose curve; as a rule, active = well fitted inhibition curve with a large enough effect; inconclusive = small, poorly fitted or top-dose-only effect; inactive = flat fitted curve, though single readings scatter.

These compounds were tested against Phospholipid hydroperoxide glutathione peroxidase GPX4 (Homo sapiens) (UniProt P36969) (assay: Primary qHTS Assay for Inhibitors of Recombinant Selenoprotein Glutathione Peroxidase 4 (GPX4) (AID 1845192; note: nearly all actives have a fitted effect of over 65% in size)). Details: recombinant GPX4, GR-coupled NADPH fluorescence, 15 min; series mostly up to 50 µM; activity change, negative = inhibition: at the top concentration.
Sequence of Phospholipid hydroperoxide glutathione peroxidase GPX4 (Homo sapiens) (P36969 whole entry, looked up): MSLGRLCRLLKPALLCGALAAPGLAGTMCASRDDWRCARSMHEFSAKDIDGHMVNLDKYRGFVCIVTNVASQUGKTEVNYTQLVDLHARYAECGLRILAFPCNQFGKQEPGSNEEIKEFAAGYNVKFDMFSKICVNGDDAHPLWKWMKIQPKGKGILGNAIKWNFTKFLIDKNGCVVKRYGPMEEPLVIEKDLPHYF
Description: Assay Provider: Elias S.J. Arner MD PhD.
Department of Medical Biochemistry and Biophysics
Karolinska Institutet, Solna, Stockholm, Sweden
Selenoprotein glutathione peroxidases (GPX), like the ubiquitously expressed GPX1 and the ferroptosis modulator GPX4, enact their antioxidant activities by reducing hydroperoxides using glutathione. […] GPX1 and GPX4 inhibitors have thus shown promise as anti-cancer agents. Existing inhibitors are often promiscuous, or modulate GPX activity only indirectly, so novel direct inhibitors identified through screening against GPX1 and GPX4 could be valuable. Here, we developed optimized glutathione reductase (GR)-coupled GPX assays for the biochemical high-throughput screen (HTS) of almost 12,000 compounds with known mechanisms of action. Initial hits were triaged using a GR counter-screen, assessed for isoform specificity using a separate GPX2 assay, and were assessed for general selenocysteine-targeting activity using a thioredoxin reductase (TXNRD1) assay. With this suite of assays, we identified novel GPX1/GPX2- and GPX4-specific inhibitors and can here present a validated pipeline for future discovery research for selenoprotein-targeting agents.
SEQUENCE No. (e.g., 1, 2, 3, etc.); […] (e.g., Cells, Incubation, Reagent, etc.); VALUE; DESCRIPTION.
1; Reagent 1; 3 uL; 333.33 nM GPx4 enzyme or no enzyme control in 1536-well, black, solid Greiner assay plate.
2; Compound; 25 nL; Kalypsis pin tool (Wako USA) equipped with a 1536-well pin head.
3; Incubation; 30 min; room temperature.
4; Reagent 2; 1 uL; 500 nM GR, 5 mM GSH, 2.5 mM NADPH solution
5; Reagent 3; 1 uL; 2.5 mM CHP in 50% EtOH.
6; Detection; Fluorescence; ViewLux microplate reader, excitation 340 nm and emission 450 nm.
7; Incubation; 15 min; room temperature.
8; Detection; Fluorescence; ViewLux microplate reader, excitation 340 nm and emission 450 nm.
NOTES (numbers refer to Sequence numbers above)
1. 3 µL of 333.33 nM GPX4 and 0.016% BSA in assay buffer (50 mM Tris-HCl, 2 mM EDTA (pH 7.5), 150 mM NaCl) was added to columns 3-48 of 1536-well plates using a BioRAPTR Flying Reagent Dispenser (Let's Go Robotics (LGR), Carlsbad, CA). A no-enzyme control (0.01% BSA in TES assay buffer) was added to columns 1-2.
2. 25 nL, library and DMSO controls were added to each well with a pin tool (Kalypsys).
3. The assay plates were incubated for 30 minutes at room temperature.
4. 1 µL of master mix (500 nM glutathione reductase (GR), 5 mM reduced glutathione (GSH), 2.5 mM NADPH in assay buffer) was added.
5. 1 µL of cumene hydroperoxide (CHP) ([2.5 mM] in 50% EtOH) was then added within 5 minutes to initiate the reaction. Final concentrations were: 200 nM GPX4, 1 mM GSH, 0.5 mM CHP, 0.5 mM NADPH, 100 nM GR, 0.01% BSA.
6. Initial fluorescence readout (t=0) at 340/450 nm was measured using a ViewLux multimodal detector (PerkinElmer, Waltham, MA).
8. Endpoint fluorescence readout (t=15) at 340/450 nm was measured 15 min after room temperature incubation.
% is set by controls: 0 for no effect and ±100 for the full control effect; potency is the fitted concentration of half-maximal effect.

Compound | Potency | activity change, negative = inhibition | outcome
Nc1cc(C(F)(F)F)c(-c2cc(N3CCOCC3)nc(N3CCOCC3)n2)cn1 | inactive | – | –
CC(C)(C)OC(=O)Nc1ccc(-c2cc(C(=O)NCCCCCCC(=O)NO)no2)cc1 | – | -5.44% (inactive) | –
Nc1ccccc1NC(=O)c1ccc(CNc2nccc(-c3cccnc3)n2)cc1 | inactive | – | –
Nc1nccc(Oc2ccc(NC(=O)c3c[nH]cc(-c4ccc(F)cc4)c3=O)cc2F)c1Cl | – | -6.5% (inactive) | –
Cc1cc(CN2CCN(c3c(Br)cnc4nc(-c5ccc(N6CCN(C)CC6)cc5)[nH]c34)CC2)no1 | inactive and 14.3 µM (active) | – | –
C#Cc1cccc(Nc2ncnc3cc(OC)c(OCCCCCCC(=O)NO)cc23)c1 | inactive | – | –
Clc1cccc(-c2nnnn2Cc2cccnc2)c1Cl | – | -4.07% (inactive) | –
O=C(O)C1(Cc2cccc(Nc3nccs3)n2)CCC(Oc2cccc(Cl)c2F)CC1 (stereo not given) | – | -8.58% (inactive) | –
O=C(CCCCCCNC(=O)c1cnc(N(c2ccccc2)c2ccccc2)nc1)NO | inactive | – | –
CC(C)c1nn(-c2c(Cl)cccc2Cl)c2nc(Cc3ccc(OCCO)cc3)[nH]c(=O)c12 | inactive | – | –
CC1COC2(CCN(c3nc(=O)c4cc(C(F)(F)F)cc([N+](=O)[O-])c4s3)CC2)O1 (stereo not given) | – | 8.35% (inactive) | –
OCCCNc1cc(-c2ccnc(Nc3cccc(Cl)c3)n2)ccn1 | – | -6.69% (inactive) | –
CNc1nccc(-c2cccnc2Oc2cc(C(=O)Nc3cccc(C(F)(F)F)c3)ccc2C)n1 | inactive | – | –
CC1(C)CCC(c2ccc(Cl)cc2)=C(CN2CCN(c3ccc(C(=O)NS(=O)(=O)c4ccc(N[C@H](CCN5CCOCC5)CSc5ccccc5)c(S(=O)(=O)C(F)(F)F)c4)cc3)CC2)C1 | 10.1 µM (active) | – | –
CCCNC(=O)Nc1ccc(Oc2ncnc3cc(OC)c(OC)cc23)cc1Cl | – | – | inactive
O=C(Cc1ccc(-c2ccc(OCCN3CCOCC3)cc2)cn1)NCc1ccccc1 | inactive | – | –
COc1cc(-c2nn(C3CCC(N4CCN(C(C)=O)CC4)CC3)c3ncnc(N)c23)ccc1NC(=O)c1cc2ccccc2n1C (stereo not given) | – | -6.23% (inactive) | –
CN(c1ncccc1CNc1nc(Nc2ccc3c(c2)CC(=O)N3)ncc1C(F)(F)F)S(C)(=O)=O | – | -16.6% (inactive) | –
O=C(c1ccc(Nc2nccc(-c3cc4ccccc4s3)n2)cc1)N1CCC(N2CCCC2)CC1 | – | -12.5% (inactive) | –
CC(C)c1ccc(Cn2ccc3c4c(N)nc(NC5CC5)nc4ccc32)cc1 | 18 µM (active) | – | –

Compound | Potency | activity change, negative = inhibition | outcome
Nc1ccccc1NC(=O)c1ccc(CNC(=O)OCc2cccnc2)cc1 | inactive | – | –
Nc1nc(NCCNc2ncc(-n3ccnc3)c(-c3ccc(Cl)cc3Cl)n2)ccc1[N+](=O)[O-] | inactive | – | –
CCCCCN(CCC12CC3CC(CC(C3)C1)C2)C(=O)NCCCc1ccncc1 | – | 4.01% (inactive) | –
CC(=O)c1c(C)c2cnc(Nc3ccc(N4CCNCC4)cn3)nc2n(C2CCCC2)c1=O | inactive | – | –
Cn1cncc1[C@@](N)(c1ccc(Cl)cc1)c1ccc2c(c1)c(-c1cccc(Cl)c1)cc(=O)n2C | – | -33.1% (inactive) | –
CN(C)c1nc(Cc2ccc(NC(=O)c3ccc4ccccc4c3)cc2)nc(Cl)c1CC(=O)O | – | -8.13% (inactive) | –
O=c1c2ccccc2nc2n1CCc1c-2[nH]c2ccccc12 | – | – | inactive
CC(C)c1cc(C(=O)N2Cc3ccc(CN4CCN(C)CC4)cc3C2)c(O)cc1O | inactive | – | –
CNC(=O)CN1CCC(Oc2cc3c(Nc4cccc(Cl)c4F)ncnc3cc2OC)CC1 | inactive | – | –
COc1cccc(Nc2c(C(N)=O)cnc3c(C)cc(S(=O)(=O)c4cccc(C(=O)N(C)C)c4)cc23)c1 | – | – | inactive
O=c1[nH]nc(Sc2ncc([N+](=O)[O-])s2)n1-c1ccc2c(c1)OCCO2 | – | -15.5% (inactive) | –
Cc1ccc(CN2CCNCC2)cc1NC(=O)CNc1ccc(F)c(F)c1 | – | 7.38% (inactive) | –
NC(=O)c1c(OCc2c(F)cc(Br)cc2F)nsc1NC(=O)NCCCCN1CCCC1 | – | 1.06% (inactive) | –
COc1cc(Nc2ncc(F)c(Nc3ccc4c(n3)N(COP(=O)(O)O)C(=O)C(C)(C)O4)n2)cc(OC)c1OC | inactive | – | –
COc1cc(C(=O)N2CCC(N3CCN(C)CC3)CC2)ccc1Nc1ncc2c(n1)N(C)c1ccccc1C(=O)N2C | inactive | – | –
COc1cc2c(cc1-c1c(C)noc1C)ncc1[nH]c(=O)n([C@H](C)c3ccccn3)c12 | – | 0.747% (inactive) | –
NC(=O)Nc1cc(-c2cccc(F)c2)sc1C(=O)N[C@H]1CCCNC1 | inactive | – | –
O=C(O)CCCc1c[nH]c2ccccc12 | – | 1.52% (inactive) | –
Cn1cc(-c2ccncc2)c(-c2ccc(OCc3ccc4ccccc4n3)cc2)n1 | – | -16% (inactive) | –
COc1cc(C(=O)NS(=O)(=O)c2ccccc2C)ccc1Cc1cn(C)c2ccc(NC(=O)OC3CCCC3)cc12 | 9.04 µM (active) | – | –
